The campaign covered roughly 39,000 compounds. About 500 (1.3%) were called active. This is one part of a sample in which actives are shown more often than they occur.
System: S. aureus RN4220
Assay: growth inhibition call (relative growth <= 0.2)
Details: 50 µM

Structure (SMILES) | growth inhibition call
C[C@H](CO)N1C[C@H](C)[C@H](CN(C)C(=O)Nc2ccc(C(F)(F)F)cc2)Oc2c(NC(=O)Nc3ccccc3)cccc2C1=O | inactive
CCOC(=O)CNC(=O)c1cc(C)on1 | inactive
C[C@H](CO)N1C[C@H](C)[C@H](CN(C)Cc2ccc(C(=O)Nc3ccccc3N)cc2)Oc2c(NC(=O)Nc3cccc4ccccc34)cccc2C1=O | inactive
COc1ccc2c3c(n(c2c1)C)[C@H](CO)N(CC1CCOCC1)C[C@]13CN(C1)C(=O)Cc1cccnc1 | inactive
C[C@H](CO)N1C[C@H](C)[C@@H](CN(C)C(=O)Cc2ccncc2)Oc2ncc(C#Cc3ccccc3F)cc2C1=O | inactive
NC[C@@H]1O[C@H](O[C@H]2[C@@H](O)[C@H](O[C@@H]3[C@@H](O)[C@H](N)C[C@H](N)[C@H]3O[C@@H]3O[C@H](CO)[C@@H](O)C[C@H]3N)O[C@@H]2CO)[C@H](N)[C@@H](O)[C@@H]1O[C@H]1O[C@H](CO)[C@@H](O)[C@H](O)[C@@H]1O | inactive
Cc1noc(C)c1NC(=O)Nc1ccc2c(c1)CC(=O)N([C@H](C)CO)C[C@H](C)[C@H](CN(C)Cc1ccc(Cl)c(Cl)c1)O2 | inactive
C[C@H]1CN([C@@H](C)CO)C(=O)c2cccc(NS(=O)(=O)c3ccc(F)cc3)c2O[C@H]1CN(C)Cc1ccc(Cl)c(Cl)c1 | inactive
CC[C@H](C)[C@H]1O[C@]2(C=C[C@@H]1C)C[C@@H]1C[C@@H](C/C=C(\C)[C@@H](O[C@H]3C[C@H](OC)[C@@H](O[C@H]4C[C@H](OC)[C@@H](NC(C)=O)[C@H](C)O4)[C@H](C)O3)[C@@H](C)/C=C/C=C3\CO[C@@H]4[C@H](O)C(C)=C[C@@H](C(=O)O1)[C@]34O)O2 | inactive
C[C@@H]1CCCCO[C@H](CN(C)C(=O)CCCN(C)C)[C@@H](C)CN([C@@H](C)CO)C(=O)c2cc(NC(=O)Nc3cccc4ccccc34)ccc2O1 | inactive
CNC[C@H]1Oc2ccc(NS(=O)(=O)c3cn(C)cn3)cc2CC(=O)N([C@H](C)CO)C[C@@H]1C | inactive
C[C@H](CO)N1C[C@H](C)[C@@H](CN(C)C(=O)Nc2ccc3c(c2)OCO3)OCCCC[C@H](C)Oc2ccc(NC(=O)Nc3ccc(F)cc3)cc2C1=O | inactive
CC1=CC(=O)c2ccccc2C1=O | active
C[C@@H]1CN([C@@H](C)CO)C(=O)c2cc(NC(=O)Nc3ccc(C(F)(F)F)cc3)ccc2O[C@@H](C)CCCCO[C@H]1CN(C)S(=O)(=O)c1cn(C)cn1 | inactive
C[C@H]1CN([C@@H](C)CO)C(=O)c2cccc(NC(=O)Nc3ccc(C(F)(F)F)cc3)c2O[C@H]1CN(C)C(=O)Nc1ccccc1 | active
CO[C@H]1CN(C)C(=O)c2ccc(NC(=O)Nc3cccc(Cl)c3)cc2OC[C@@H](C)N(C(=O)Nc2c(C)noc2C)C[C@@H]1C | inactive
Nc1ccc(/C=C/C(=O)NCc2cc3cc(-c4ccc(C(=O)N5CCC(F)(F)CC5)cc4)cc(-c4ccc(F)cc4)c3o2)cn1 | inactive
COC(=O)/C=C/c1cn([C@H]2OC[C@@H](CO)[C@@H]2O)c(=O)[nH]c1=O | inactive
CCS(=O)(=O)Nc1ccc2c(c1)C(=O)N(C)[C@H]1CC[C@@H](CC(=O)N3CCN(C)CC3)O[C@@H]1CO2 | inactive

Structure (SMILES) | growth inhibition call
COc1ccc(-c2ccc3cc(C(=O)O)ccc3c2)cc1C12CC3CC(CC(C3)C1)C2 | inactive
C[C@@H]1CN([C@@H](C)CO)C(=O)c2cc(NC(=O)CCN3CCOCC3)ccc2O[C@H]1CN(C)S(=O)(=O)c1ccc(F)cc1 | inactive
CN(C)CCC=C1c2ccccc2COc2ccccc21.Cl | inactive
O=C(NCCO)c1nc(NCCO)c2ccccc2n1 | inactive
O=C(NC(CO)C(O)c1ccc([N+](=O)[O-])cc1)C(Cl)Cl (stereo unspecified) | active
C[C@@H]1CN([C@H](C)CO)C(=O)c2cccc(NC(=O)c3cnccn3)c2O[C@H]1CN(C)Cc1ccc2c(c1)OCO2 | inactive
COc1cc(Nc2nc3ccccc3nc2NS(=O)(=O)c2ccc(NC(=O)c3ccc(C)c(OC)c3)cc2)cc(OC)c1 | inactive
CNS(=O)(=O)c1ccc(Cl)c(C(N)=O)c1 | inactive
CN(CC(=O)O)S(=O)(=O)c1ccc(F)cc1 | inactive
COc1ccc2c3c([nH]c2c1)[C@H](CO)N(C[C@]13CCN(CC1)CC1CCCC1)C(=O)Nc1cccc(c1)F | inactive
CCCCc1oc2ccccc2c1C(=O)c1cc(I)c(OCCN(CC)CC)c(I)c1.Cl | inactive
N[C@@H]1[C@H]2CN(c3nc4c(cc3F)c(=O)c(C(=O)O)cn4-c3ccc(F)cc3F)C[C@@H]12 | active
O=C(C[C@H]1C[C@@H]2c3cc(NS(=O)(=O)c4ccc(F)cc4)ccc3O[C@@H]2[C@@H](CO)O1)NCc1ccncc1 | inactive
N[C@@H](C(=O)N[C@@H]1C(=O)N2C(C(=O)O)=C(Cl)CS[C@H]12)c1ccccc1 | active
C[C@@H]1CN([C@H](C)CO)C(=O)c2cccc(NS(=O)(=O)c3ccccc3)c2O[C@@H]1CN(C)Cc1ccncc1 | inactive
C[C@@H]1CN([C@@H](C)CO)C(=O)c2cc(NS(C)(=O)=O)ccc2O[C@@H](C)CCCCO[C@H]1CN(C)S(=O)(=O)c1cn(C)cn1 | inactive
N[C@@H]1CC[C@@H](c2ccc(Cl)c(Cl)c2)c2ccccc21 | active
COc1cccc(S(=O)(=O)N(C)C[C@@H]2Oc3ncc(C#CC(C)C)cc3C(=O)N([C@@H](C)CO)C[C@H]2C)c1 | inactive
CC1COC2=C1C(=O)C(=O)c1c2ccc2c1CCCC2(C)C (stereo unspecified) | active

Structure (SMILES) | growth inhibition call
Cc1noc(C)c1NC(=O)Nc1ccc2c(c1)C(=O)N([C@@H](C)CO)C[C@H](C)[C@H](CN(C)C(=O)NC1CCCCC1)OCCCC[C@H](C)O2 | inactive
CC1(C)S[C@@H]2[C@H](NC(=O)[C@H](N)c3ccccc3)C(=O)N2[C@H]1C(=O)OCOC(=O)[C@@H]1N2C(=O)C[C@H]2S(=O)(=O)C1(C)C | active
Cc1noc(C)c1S(=O)(=O)N(C)C[C@@H]1Oc2ccc(NC(=O)Cn3cnnn3)cc2CC(=O)N([C@H](C)CO)C[C@@H]1C | inactive
COc1ccc(C(C)C(=O)c2ccc(O)cc2O)cc1 (stereo unspecified) | active
Cc1cc(=O)[n+]2cccc(O)c2[nH]1 | active
O=C(N[C@@H](c1ccccc1)c1ccc2ccccc2n1)C1CCN(CCOc2ccc(Cl)cc2Cl)CC1 | inactive
Cc1[nH]c2ccccc2c1C(=O)CSc1ccc(Cl)cc1 | inactive
C[C@H](CO)N1C[C@H](C)[C@@H](CN(C)C(=O)Nc2ccccc2)OCCCC[C@H](C)Oc2ccc(NC(=O)Nc3cccc4ccccc34)cc2C1=O | inactive
COC1C=COC2(C)Oc3c(C)c(O)c4c(O)c(c5c(nc6cc(C)ccn65)c4c3C2=O)NC(=O)C(C)=CC=CC(C)C(O)C(C)C(O)C(C)C(OC(C)=O)C1C (stereo unspecified) | active
CO[C@@H]1CN(C)C(=O)c2ccc(NC(=O)C3CC3)cc2OC[C@H](C)N(C(=O)CN2CCOCC2)C[C@H]1C | inactive
COc1ccc(NC(=O)N(C)C[C@@H]2OCCCC[C@H](C)Oc3ccc(NC(=O)Cc4ccccc4)cc3C(=O)N([C@@H](C)CO)C[C@@H]2C)cc1 | inactive
C[C@@H]1CN([C@@H](C)CO)C(=O)c2cc(NS(=O)(=O)c3cccs3)ccc2O[C@H]1CN(C)CC1CC1 | inactive
CC1(C)S[C@H]2[C@@H](NC(=O)[C@@H](N)c3ccccc3)C(=O)N2[C@@H]1C(=O)O | inactive
COc1ccc2c3c([nH]c2c1)[C@@H](CO)N(C[C@]13CCN(CC1)CC1CCCC1)C(=O)Nc1cccc(c1)F | inactive
O=C1O[C@@H](c2ccccc2)[C@@H](c2ccccc2)N2[C@@H](c3ccccc3OCCO)[C@]3(C(=O)Nc4ccc(C#CC5=CCCCC5)cc43)[C@@H](C(=O)O)[C@H]12 | inactive
O=C(C[C@@H]1CC[C@@H]2[C@H](COC[C@H](O)CN2C(=O)Nc2cccc(F)c2)O1)NCCCN1CCOCC1 | inactive
C[C@H](CO)N1C[C@H](C)[C@H](CN(C)Cc2ccc(Cl)c(Cl)c2)Oc2ccc(NC(=O)Cn3cnnn3)cc2CC1=O | inactive
O=C(N[C@@H](c1cccnc1)c1ccc2c(c1)OCO2)C1CCN(CCOc2ccc(Cl)cc2Cl)CC1 | active

— the antibiotic and cytotoxicity screens of Wong et al. (2023)
